This excerpt belongs to a sample that is enriched for hits.
STK33 kin inh: human STK33 kinase inhibition; inhibition, % at 12.5 µM; ADP-Glo luminescence, MBP substrate; actives 0.44% (n = 27,000); in the data active = inhibition above about 20%; inconclusive = no clear call, values can overlap the other calls
Target sequence (Q9BYT3 whole entry, looked up): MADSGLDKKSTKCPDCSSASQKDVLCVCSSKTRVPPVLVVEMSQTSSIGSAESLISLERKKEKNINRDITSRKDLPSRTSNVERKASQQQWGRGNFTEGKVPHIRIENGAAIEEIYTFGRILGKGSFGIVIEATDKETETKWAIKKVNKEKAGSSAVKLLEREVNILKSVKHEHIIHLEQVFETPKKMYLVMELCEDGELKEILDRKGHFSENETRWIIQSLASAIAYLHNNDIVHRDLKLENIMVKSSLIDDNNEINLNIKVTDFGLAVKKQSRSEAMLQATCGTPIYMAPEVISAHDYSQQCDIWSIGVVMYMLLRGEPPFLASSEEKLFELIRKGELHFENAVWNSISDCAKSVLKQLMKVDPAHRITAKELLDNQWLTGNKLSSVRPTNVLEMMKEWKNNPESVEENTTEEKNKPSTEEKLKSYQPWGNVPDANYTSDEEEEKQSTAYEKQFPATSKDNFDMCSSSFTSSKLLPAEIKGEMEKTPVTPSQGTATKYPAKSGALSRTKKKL
PD-1 reverse act: reversal of PD-1 mediated T-cell inhibition; primary human CD4 T cells, PD-L1 beads, CellTiter-Glo 96 h; activation, % (no concentration beside the values); 29,000 tested, under 10 active; call rule not given here
NOMO-1 viab: STK33 inhibitor candidate reducing NOMO-1 cell viability; AID 2330; inhibition, % (no concentration beside the values); actives 7.5% (n = 37,000); NOMO-1 AML viability, CellTiter-Glo luminescence, 72 h; in the data active = inhibition above about 80%; inconclusive = no clear call, values can overlap the other calls
Each line names hits and unclear results; the compound was inactive in the other large screens.

C[C@H](CO)N1C[C@H](C)[C@H](CN(C)Cc2ccc3c(c2)OCO3)Oc2ccc(NC(=O)NC3CCCCC3)cc2C1=O	NOMO-1 viab 93.6
C[C@H](CO)N1C[C@H](C)[C@H](CN(C)C(=O)Nc2ccc(C(F)(F)F)cc2)Oc2c(NC(=O)CCCCCC(=O)Nc3ccccc3N)cccc2C1=O	NOMO-1 viab 114.2 (no result: STK33 kin inh)
O=C(Cn1c(-c2ccccn2)nc2ccccc21)NCc1ccccc1	none
O=C(CSc1nc2ccc([N+](=O)[O-])cc2[nH]1)Nc1ccc(F)cc1	none (no result: PD-1 reverse act, NOMO-1 viab)
C[C@@H]1CN([C@@H](C)CO)C(=O)c2cc(NC(=O)Nc3ccc(C(F)(F)F)cc3)ccc2O[C@@H]1CN(C)Cc1ccc(C(F)(F)F)cc1	NOMO-1 viab 118
COc1ccc(OC)c(NC(=O)CSc2nc(-c3ccccc3)nc3c2COC(C)(C)C3)c1	none
CCn1c(SCC(=O)Nc2cccc(Cl)c2)nnc1-c1ccco1	none
C[C@@H]1C[C@H]2OCC3=CCC[C@H]([C@]1(CC(O)c1ccoc1)C(=O)O)[C@]32CO (stereo partly drawn)	NOMO-1 viab 120
Cc1nc(Oc2ccc(NC(=O)c3ccccc3)cc2)c2c3c(sc2n1)CCC3	NOMO-1 viab 132.9 (no result: STK33 kin inh)
O=C(Nc1cc(C(F)(F)F)ccc1Cl)C(Cc1ccccc1)N1C(=O)C2C3C=CC(C4CC34)C2C1=O (stereo not drawn)	none
C[C@H](CO)N1C[C@H](C)[C@H](CN(C)Cc2ccc3c(c2)OCO3)Oc2ccc(NC(=O)Nc3ccc(C(F)(F)F)cc3)cc2CC1=O	NOMO-1 viab 124.0
C[C@H]1CN([C@@H](C)CO)C(=O)c2cc(NS(=O)(=O)c3ccc(F)cc3)ccc2O[C@@H]1CN(C)Cc1ccc(Cl)c(Cl)c1	NOMO-1 viab 110.1 (no result: STK33 kin inh)
COc1cc(/C=C\C(=O)O)cc(OC)c1OC	none (no result: PD-1 reverse act, NOMO-1 viab)
C[C@H]1CN([C@@H](C)CO)C(=O)c2cccc(NC(=O)C3CCCCC3)c2O[C@H]1CN(C)Cc1ccc(Cl)c(Cl)c1	none (no result: STK33 kin inh)
CCN1C(=O)C(O)(CC(=O)c2ccco2)c2cc(Br)ccc21 (stereo not drawn)	NOMO-1 viab 122.2
C[C@H](CO)N1C[C@H](C)[C@@H](CN(C)Cc2ccc(Cl)c(Cl)c2)Oc2ccc(NS(=O)(=O)c3ccc(F)cc3)cc2C1=O	none (no result: STK33 kin inh)
CC1(C)Cc2c(sc3nc(SCc4ccccc4)nc(NCc4ccco4)c23)CO1	none (no result: PD-1 reverse act)
COc1cc(O)c(C(=O)/C=C/c2ccc(OC)c(OC)c2)c(OC)c1	none
Cn1c(SCC(=O)Nc2ccccc2C(=O)Nc2ccccc2)nc2ccccc2c1=O	none (no result: PD-1 reverse act)
C[C@@H]1CN([C@H](C)CO)C(=O)c2cc(NC(=O)Cc3ccccc3)ccc2O[C@H]1CN(C)Cc1ccncc1	none
CC(C)c1cc(C(=O)N2CCOCC2)c(NC(=O)c2cc(-c3cccnc3)nc3ccc(Br)cc23)s1	none (no result: PD-1 reverse act)
Cc1cc2ncc(-c3ccnc(SCc4c(Cl)cccc4Cl)n3)c(C)n2n1	none (no result: STK33 kin inh)
O=C(CSc1ncn(-c2ccccc2)n1)Nc1ccc(Cl)cc1	none
C[C@H]1CN([C@@H](C)CO)C(=O)Cc2cc(NC(=O)Cc3ccccc3)ccc2O[C@H]1CN(C)Cc1ccc(-c2ccccc2)cc1	NOMO-1 viab 98.9
Oc1ccccc1-c1cc(-c2ccc3c(c2)OCO3)cc(-c2ccccc2)n1	none (no result: STK33 kin inh)
O=C1CC(c2ccccc2)C(=O)N1c1cc(Cl)cc(Cl)c1 (stereo not drawn)	none (no result: STK33 kin inh)
COc1ccc(CNCc2cccc(OC)c2)cc1	none (no result: STK33 kin inh)
COC(=O)C1=C(C)NC(C)=C(C(=O)OCCCN2CCC(c3ccccc3)(c3ccccc3)CC2)C1c1cccc([N+](=O)[O-])c1 (stereo not drawn)	NOMO-1 viab 120 (no result: PD-1 reverse act)
C[C@H](CO)N1C[C@H](C)[C@@H](CN(C)Cc2ccc(Cl)c(Cl)c2)Oc2c(NC(=O)c3ccc(-c4nccs4)cc3)cccc2C1=O	NOMO-1 viab 115.7 (no result: STK33 kin inh)
C[C@@H]1CN([C@@H](C)CO)C(=O)c2cccc(NC(=O)Nc3ccc(C(F)(F)F)cc3)c2O[C@@H]1CN(C)CC1CC1	none (no result: STK33 kin inh)
COc1ccc(S(=O)(=O)Nc2ccc3c(c2)C(=O)N([C@@H](C)CO)C[C@H](C)[C@H](CN(C)Cc2ccc(C(=O)Nc4ccccc4N)cc2)O3)cc1	NOMO-1 viab 108.8 (no result: STK33 kin inh)
Cn1c(Cn2cc(C(F)(F)F)ccc2=O)n[nH]c1=S	none
COc1ccc(-c2nnc(SCc3nc4ccccc4c(=O)[nH]3)n2C)cc1	none
COc1ccc(OC)c(NC(=O)COc2ccc(C(=O)Nc3ccc(Cl)cc3)cc2)c1	none (no result: PD-1 reverse act)
Cc1cccc(OCC(=O)Nc2cccc(-c3nc4ccccc4s3)c2)c1C	none
COc1ccccc1-c1nnc(SCC(=O)Nc2ccccc2C(F)(F)F)n1C	none (no result: PD-1 reverse act)
C[C@@H]1CN([C@@H](C)CO)C(=O)c2cc(NC(=O)Nc3ccc4c(c3)OCO4)ccc2O[C@@H]1CN(C)C(=O)Nc1ccc(C(F)(F)F)cc1	NOMO-1 viab 93.4
O=C(CN1C(=O)c2ccccc2S1(=O)=O)Nc1ccccc1C(=O)N1CCCC1	none
C[n+]1cc(C(=O)NCCC[N+]2(C)CCCC2)ccc1/C=N/O	none (no result: STK33 kin inh)
O=C(CCCCCN1C(=O)c2cccc3cccc(c23)C1=O)NO	NOMO-1 viab 97.2
C[C@@H]1CN([C@H](C)CO)C(=O)c2cc(NC(=O)Nc3ccc(F)cc3)ccc2O[C@@H]1CN(C)Cc1ccc(C(F)(F)F)cc1	NOMO-1 viab inconclusive (no result: STK33 kin inh)
CCn1c(SCC(=O)Nc2ccccc2Br)nnc1-c1ccccc1	none

Source: PubChem BioAssay
